Source: PubChem BioAssay
ULK1 inh: blocks human autophagy kinase ULK1 | O75385 | inhibition, % at 5.96 µM | AlphaScreen Atg13 phosphorylation by ULK1, luminescence | 1.9% of 30,000 active; in the data active = inhibition above about 43%
ASK1 primary: inhibitors of human ASK1 kinase; Q99683; AlphaScreen MKK6 phosphorylation by ASK1, luminescence; inhibition, % at 7.44 µM; 0.99% of 22,000 active; AID 1159602; in the data active = inhibition above about 35%
Target sequence (Q99683 whole entry, looked up): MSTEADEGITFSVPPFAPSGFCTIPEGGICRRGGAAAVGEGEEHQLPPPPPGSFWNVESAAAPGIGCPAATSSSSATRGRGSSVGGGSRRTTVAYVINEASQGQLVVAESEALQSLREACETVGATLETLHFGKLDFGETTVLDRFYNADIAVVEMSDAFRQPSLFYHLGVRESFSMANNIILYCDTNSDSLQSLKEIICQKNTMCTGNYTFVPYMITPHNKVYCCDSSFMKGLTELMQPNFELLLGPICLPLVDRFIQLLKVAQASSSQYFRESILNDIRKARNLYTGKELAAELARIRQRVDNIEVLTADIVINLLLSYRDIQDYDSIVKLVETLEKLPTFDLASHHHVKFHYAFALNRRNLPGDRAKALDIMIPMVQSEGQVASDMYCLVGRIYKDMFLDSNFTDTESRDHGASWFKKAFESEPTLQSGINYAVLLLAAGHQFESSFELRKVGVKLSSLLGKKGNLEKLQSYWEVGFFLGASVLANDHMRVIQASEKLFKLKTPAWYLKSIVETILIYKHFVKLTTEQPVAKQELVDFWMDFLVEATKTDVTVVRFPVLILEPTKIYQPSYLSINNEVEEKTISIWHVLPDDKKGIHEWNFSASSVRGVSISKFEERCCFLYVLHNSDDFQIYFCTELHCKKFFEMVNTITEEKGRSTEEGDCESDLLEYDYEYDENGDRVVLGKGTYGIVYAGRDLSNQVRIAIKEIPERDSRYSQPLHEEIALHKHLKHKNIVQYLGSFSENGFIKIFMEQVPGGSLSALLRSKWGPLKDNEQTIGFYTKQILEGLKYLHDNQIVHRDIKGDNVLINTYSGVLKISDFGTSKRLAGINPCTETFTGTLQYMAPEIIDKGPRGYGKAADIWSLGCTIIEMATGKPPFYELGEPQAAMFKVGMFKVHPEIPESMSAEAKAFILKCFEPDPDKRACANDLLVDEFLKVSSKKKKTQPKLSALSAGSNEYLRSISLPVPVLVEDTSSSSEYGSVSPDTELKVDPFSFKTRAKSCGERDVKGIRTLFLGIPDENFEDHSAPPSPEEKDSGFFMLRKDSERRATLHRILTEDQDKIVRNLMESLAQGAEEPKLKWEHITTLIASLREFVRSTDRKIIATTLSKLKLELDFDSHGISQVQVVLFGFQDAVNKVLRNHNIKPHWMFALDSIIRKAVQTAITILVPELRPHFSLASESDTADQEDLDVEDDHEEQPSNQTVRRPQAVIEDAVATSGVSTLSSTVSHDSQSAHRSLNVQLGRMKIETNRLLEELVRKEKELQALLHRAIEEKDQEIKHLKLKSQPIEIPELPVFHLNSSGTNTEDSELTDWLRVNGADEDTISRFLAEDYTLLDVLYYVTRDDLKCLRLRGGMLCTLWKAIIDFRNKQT
TruHits interf: interferes with AlphaScreen TruHits signal in ASK1 counter-screen | shares compounds with ASK1 primary | IC50, µM | 20% of 220 active | AlphaScreen TruHits beads, signal interference counterscreen;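 active = IC50 of 10 µM or lower in the counterscreen; inactive = IC50 above 10 µM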;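 note: loss of AlphaScreen light from TruHits beads alone with no ASK1 enzyme present; potency of signal reduction so a low IC50 flags an assay artifact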
Of the large screens only hits and unclear results are named; the others gave an inactive call (follow-up assays come after a bar, where shown). Rows were chosen to be rich in hits. Some 2.5% of all compounds tested hit in one or more screens of this group.

COc1cc2nc(Nc3ccc(N4CCOCC4)cc3)nc(NCc3ccccc3)c2cc1OC	ASK1 primary 41.4 | TruHits interf inactive
COc1cc(Nc2cc(C)nc(-c3csc4ccccc34)n2)cc(OC)c1OC	none
COc1cc(NC(=O)c2cccc(-c3ccc(C(N)=O)cc3)n2)cc(OC)c1OC	none
c1cc(-c2cncc(N3CCOCC3)c2)nc(Nc2ccc3c(c2)OCCO3)n1	none
COc1cc2nc(Nc3nccc4ccccc34)nc(Nc3ccc(N4CCOCC4)cc3)c2cc1OC	ASK1 primary 36.2 | TruHits interf inactive
CC(C)n1cnc2c(Nc3ccccc3)nc(Nc3ccc(N4CCOCC4)cc3)nc21	ASK1 primary 46.8 | TruHits interf inactive
Fc1cc(-c2ccnc(Nc3ccc(N4CCOCC4)cc3)n2)cc(N2CCN(C3CC3)CC2)c1	ULK1 inh 56.0, ASK1 primary 39.7 | TruHits interf inactive
Cn1nccc1Nc1nccc(NCc2ccccc2)n1	none
CC(C)n1cnc2c(Nc3ccc(N4CCOCC4)cc3)nc(N3CCN(c4ccccn4)CC3)nc21	ASK1 primary 36.3 | TruHits interf inactive
FC(F)(F)c1cc(-c2ccnc(Nc3ccc(N4CCOCC4)cc3)n2)cc(N2CCOCC2)c1	ASK1 primary 45.3 | TruHits interf inactive
Cc1cncc2cccc(NC3CCCN(C(=O)C(O)c4ccc(Cl)cc4)C3)c12 (stereo not drawn)	none
OCCNc1nc(Nc2ccc3ncccc3c2)nc2c1ncn2Cc1ccc(C(F)(F)F)cc1	none
COc1cc(Nc2nc(-c3ccc(C(N)=O)cc3)nc3c2ncn3C2CCCCC2)cc(OC)c1OC	ASK1 primary 40.4 | TruHits interf inactive
Cc1noc(C)c1-c1nc2c(NCc3nc4ccccc4[nH]3)ncnc2n1C(C)C	none
CN1CCN(c2ncn(-c3ccc(Nc4nccc(-c5cc(C#N)cc(N6CCC(O)CC6)c5)n4)cc3)n2)CC1	ASK1 primary 41.0 | TruHits interf inactive
O=C(NCc1cccc(C(F)(F)F)c1)c1ccnc(Nc2ccccn2)c1	none
O=C(Nc1ccc(N2CCOCC2)cc1)C1CCN(c2ccc(Nc3ccc(C(F)(F)F)cc3)nn2)CC1	none
c1ccc(-n2cnc3c(Nc4ccc(N5CCOCC5)cc4)nc(Nc4cccnc4)nc32)cc1	ASK1 primary 39.8 | TruHits interf inactive
CC(C)n1cnc2c(Nc3ccccc3)nc(N3CCOCC3)nc21	none
O=C(Nc1ccc2[nH]ncc2c1)C1COc2ccccc2O1 (stereo not drawn)	none
Cc1ccc(-c2ncn(-c3ccc(Nc4ncc(Cl)c(-c5cnn(C)c5)n4)cc3)n2)cn1	none
N#Cc1cc(-c2ccnc(Nc3ccc(-c4ccccn4)cc3)n2)cc(N2CCOCC2)c1	none
Cc1ncn(-c2ccc(Nc3ncc4cccc(-c5cncnc5)c4n3)cc2)n1	none
c1ccc(OCCNc2nc(NCCN3CCOCC3)nc3c2ncn3C2CCCCC2)cc1	none
Cc1cnc(Nc2ccc(-n3ccnc3)cc2)nc1NCCN(C(C)C)C(C)C	none
c1ccc(OCCNc2nc(Nc3ccc(N4CCOCC4)cc3)nc3c2ncn3C2CCCCC2)cc1	ASK1 primary 48.2 | TruHits interf 6.98
O=C(NCc1nc2ccccc2[nH]1)c1cnc(N2CCN(Cc3ccc4c(c3)OCO4)CC2)s1	none
c1ccc(OCCNc2nc(Nc3ccc(-n4ccnc4)cc3)nc3c2ncn3C2CCCCC2)cc1	ASK1 primary 48.9 | TruHits interf inactive
CCCNC(=O)c1ccc(Cl)cc1Cl	none (no result: ASK1 primary)
CC(C)n1cnc2c(Nc3ccc(Oc4ccccc4)cc3)nc(N3CCOCC3)nc21	ASK1 primary 41.5 | TruHits interf inactive
O=C1CCCN1CCCNc1nc(Nc2ccc(N3CCOCC3)cc2)c2ncn(CCN3CCCC3=O)c2n1	none
Cn1cc(-c2ccc3cnc(Nc4ccc(-n5cnc(N6CCOCC6)n5)cc4)nc3c2OCCN2CCOCC2)cn1	none
Fc1cnc(Nc2ccc(CN3CCCCC3)cc2)nc1-c1cc(N2CCOCC2)cc(C(F)(F)F)c1	none
FC(F)(F)c1ccc(Cn2cnc3c(NCc4cccc(C(F)(F)F)c4)nc(Nc4ccc5ncccc5c4)nc32)cc1	ASK1 primary 40.0 | TruHits interf inactive
FC(F)(F)c1ccc(Cn2cnc3c(Nc4ccc(N5CCOCC5)cc4)nc(N4CCN(c5ccccn5)CC4)nc32)cc1	ASK1 primary 38.0 | TruHits interf inactive
O=C(Nc1cc(F)c(-c2cn[nH]c2)cc1N1CCOCC1)[C@@H]1COc2ccccc2O1	none
FC(F)(F)c1cc(-c2ccnc(Nc3ccc(N4CCOCC4)nc3)n2)cc(N2CCOCC2)c1	none
N#Cc1cc(-c2ccnc(Nc3ccc(N4CCCCC4)cc3)n2)cc(N2CCOCC2)c1	none
c1ccc(CNc2nc(N3CCN(Cc4ccc5c(c4)OCO5)CC3)nc3c2ncn3C2CCCCC2)cc1	none
c1cc(-c2ccc3[nH]ncc3c2)nc(Nc2ccc(N3CCOCC3)cc2)n1	ULK1 inh 64.8, ASK1 primary 37.7 | TruHits interf inactive
CCCNc1nc(Nc2ccc(N3CCOCC3)cc2)nc2cc(OC)c(OC)cc12	none
c1ccc(CN2CCC(Nc3nc(N4CCN(Cc5ccc6c(c5)OCO6)CC4)nc4c3ncn4C3CCCCC3)CC2)cc1	ASK1 primary 35.5 | TruHits interf 8.66
Cn1cc(-c2cccc3nc(Nc4ccc(-n5cnc(N6CCOCC6)n5)cc4)ncc23)cn1	none
CCCNC(=O)c1cncc(Nc2cccnc2)c1	none
CN1CCN(c2ncn(-c3ccc(Nc4ncc(F)c(-c5cccc(N6CCOCC6)c5)n4)cc3)n2)CC1	none
Cc1cc(Nc2ccc(Oc3ccccc3)cc2)nc(Nc2ccncc2)n1	none
Fc1cnc(Nc2ccc(-n3cnc(N4CCOCC4)n3)cc2)cc1-n1cnc(Nc2ccccc2)n1	none
COc1cc(Nc2nc(-c3ccc(C(=O)NC4CC4)cc3)nc3c2ncn3C2CCCCC2)cc(OC)c1OC	none
Cc1n[nH]c(C)c1-c1ccc2cnc(Nc3ccc(-n4cnc(N5CCOCC5)n4)cc3)nc2c1	none
CCOC(=O)C(NC(=O)c1cccc([N+](=O)[O-])c1)C(C)C (stereo not drawn)	none (no result: ASK1 primary)
Cc1ncn(-c2ccc(Nc3ncc4cccc(-c5cncc6ccccc56)c4n3)cc2)n1	none
c1ccc(-n2cnc3c(Nc4ccc(N5CCOCC5)cc4)nc(Nc4ccc(-n5ccnc5)cc4)nc32)cc1	none
FC(F)(F)c1cccc(CNc2ccnc(-c3ccccc3)n2)c1	none
Cn1cc(-c2cccc3cnc(Nc4ccc(-n5cnc(N6CCOCC6)n5)cc4)nc23)cn1	none
OCCNc1nc(Nc2ccncc2)nc2c1ncn2-c1ccsc1	none
c1cc(-c2ccc3nonc3c2)nc(Nc2ccc(N3CCOCC3)cc2)n1	none
FC(F)(F)c1ccc(Cn2cnc3c(NCc4ccccc4)nc(Nc4ccccc4)nc32)cc1	ASK1 primary 46.1 | TruHits interf inactive
CNC(=O)c1ccccc1Nc1cc(NC(=O)CCc2ccccc2)ncc1C(F)(F)F	none
